hcDAF-12 act: H. contortus DAF-12 nuclear receptor activators, primary screen, cell-based, luminescence, HEK293, lit1-tk-luc reporter. HEK293 hcDAF-12 lit1-tk-luc reporter; 0% DMSO, 100% Δ7-dafachronic acid. AID 652067, 2013. activation, % at 6.8 µM. 370,000 compounds, 1.4% hits;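 active = activation above the mean of all tested compounds plus 3 SD, cut at about 5.5% in these data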
NF-kB expr up: activators of NF-kB expression in neurons, primary screen, cell-based, HTS. human neuronal cells, NF-kB reporter expression; hits give high values. 190,000 compounds, 1.6% hits. fold change at 12.5 µM; in the data active = fold change above about 3.3
APP 5'UTR act: activators of APP 5'UTR luciferase reporter, primary screen, SH-SY5Y cells. AID 1276, 2008. activation, % at 2 µM. SH-SY5Y APP 5'UTR luciferase reporter, luminescence; zero percent = DMSO vehicle wells. 190,000 compounds, 1% hits;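 active = activation above a set limit, based on mean plus 3 SD of controls, cut at about 140% in these data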
ssDAF12 agonist: S. stercoralis DAF-12 nuclear receptor activators, primary screen, cell-based, luminescence, HEK293, GRIP1 co-expression, lit1-tk-luc. AID 652126, 2013. 370,000 compounds, 1% hits. activation, % at 6.8 µM. HEK293 ssDAF-12/GRIP1 lit1-tk-luc reporter; % of 3 µM dafachronic acid response;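 active = activation above the mean over all tested compounds plus 3 SD, cut at about 0.9% in these data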
hgDAF-12 ag: H. glycines DAF-12 receptor agonists, primary screen, cell-based, luminescence, HEK293, GAL4 fusion, UAS-luciferase; Nuclear hormone receptor DAF-12 (Heterodera glycines), GAL4 fusion; HEK293 GAL4-hgDAF12 UAS-luciferase reporter, agonist luminescence; normalized to butyrate control; activation, % at 6.8 µM; 370,000 compounds, 1.8% hits; AID 687014, 2013;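 active = activation above a cutoff set at the mean of all screened compounds plus 3 SD, cut at about 10% in these data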
Each line names hits and unclear results; the compound was inactive in the other large screens. Most compounds without a hit are left out; they make up all but 3.4% or so of the library.

CCOC(=O)[C@]12CCCCC/C=C\1N(CCc1ccc(Cl)cc1)C(=O)[C@H]2CC(=O)NCCCN1CCCC1=O	none (no result: NF-kB expr up, APP 5'UTR act)
C/C(=N\OC(=O)NC(C)C)c1sc(-c2ccccc2)nc1C	none
CCCCS(=O)(=O)N1C2=NC3=C(C(=O)N(CCOC)C3=O)C3N(C)c4ccccc4[C@]23C[C@H]1CO (stereo partly drawn)	none (no result: NF-kB expr up, APP 5'UTR act)
Cc1ccc(Cl)cc1N1CCN(C(=O)Cc2c(C(=O)O)[nH]c3ccccc23)CC1	ssDAF12 agonist 1.2
COc1ccc(-c2nnc(SCC(=O)Nc3ccccc3OC)o2)cc1	NF-kB expr up 4.1
Nc1ccc2ccccc2c1N=Nc1ccccc1	ssDAF12 agonist 1.3 (no result: NF-kB expr up, APP 5'UTR act)
CCOC(=O)c1nn(-c2ccc(C)c(C)c2)cc1O	hgDAF-12 ag 12.9
O=c1c(-c2ccccc2)n[nH]c2ccccc12	NF-kB expr up 3.4, hgDAF-12 ag 11
CCOc1ccccc1NC(=O)c1cc2ccccc2o1	ssDAF12 agonist 0.9 (no result: NF-kB expr up, APP 5'UTR act)
CCOC(=O)NC(=O)CSc1nc2ccc(OCC)cc2[nH]1	none
O=C(Nc1ncc(Cc2ccccc2Cl)s1)C1CCCO1 (stereo not drawn)	NF-kB expr up 3.9, hgDAF-12 ag 12
COc1ccc(OC)c(NC(=O)c2cc3ccccc3o2)c1	none
Fc1ccc(-c2cc(-c3nnc4sc(Cc5cccs5)nn34)[nH]n2)cc1	none (no result: NF-kB expr up, APP 5'UTR act)
Cc1ccnc(SCc2nc3ccccc3s2)n1	hcDAF-12 act 5.8
N#C/C(=C\c1ccccc1C(F)(F)F)C(=O)Nc1ccccc1	none
C[N+]1=C(N)N[C@@]2(C=C3CCCCC3n3c(=O)n(-c4ccccc4)c(=O)n32)C1 (stereo partly drawn)	none (no result: NF-kB expr up, APP 5'UTR act)
Cc1ccccc1-n1c(-c2ccoc2C)n[nH]c1=S	ssDAF12 agonist 1.3
O=C1C(=O)N(Cc2ccc(-c3ccc(Cl)nc3)cc2)c2ccc(OC(F)(F)F)cc21	none (no result: NF-kB expr up, APP 5'UTR act)
CC1(C)CC(=O)C(N=Nc2cc(Cl)c(Cl)c(Cl)c2)=C(O)C1	none
CC1CCCC(C)N1C(=O)c1cc(-c2ccco2)on1 (stereo not drawn)	none (no result: NF-kB expr up, APP 5'UTR act)
O=C(N/N=C/c1cc([N+](=O)[O-])ccc1O)C1CC1	none (no result: NF-kB expr up, APP 5'UTR act)
COC(=O)[C@]12C[C@H](CC(=O)NCc3cccc4ccccc34)C(=O)N(CCc3ccc(OC)c(OC)c3)C1=C[C@H](C(C)C)O[C@@H]2C1CC1	none (no result: NF-kB expr up, APP 5'UTR act)
CSCc1nc2sc(C(=O)Nc3nc(C)cs3)c(C)c2c(=O)[nH]1	hgDAF-12 ag 12
O=C(Nc1ccc2c(c1)OCCO2)c1ccc(Cl)c([N+](=O)[O-])c1	hgDAF-12 ag 13
S=C(NCc1ccccn1)Nc1ccccc1Cl	hcDAF-12 act 5.6
Cc1ccc(-c2nc3cccnc3s2)cc1NS(=O)(=O)c1ccc2c(c1)OCCO2	none
O=C(O)/C=C/C(=O)Nc1ccc2c(c1)C(=O)c1ccccc1C2=O	hgDAF-12 ag 13 (no result: NF-kB expr up, APP 5'UTR act)
Cc1ccc(S(=O)(=O)N(C)C)cc1NC(=O)c1ccc2ccccc2n1	ssDAF12 agonist 1.1 (no result: NF-kB expr up, APP 5'UTR act)
CCOC(=O)N/N=C/c1ccc(F)cc1F	ssDAF12 agonist 1.0
Cc1ccc(Cn2c(/C=C/c3ccco3)nc3ccccc32)cc1	hcDAF-12 act 6.3
Cc1ccc(NC(=O)c2cc(N(C)C)ccc2[P+](=O)O)cc1	hcDAF-12 act 5.7, hgDAF-12 ag 11
C/C(=N/NC(=O)c1ccc(Br)o1)C(C)C	hgDAF-12 ag 11
CC(=O)N1CCN(C2=Nc3ccccc3Sc3ccccc32)CC1	none (no result: NF-kB expr up, APP 5'UTR act)
Cc1nc2ccc(NC(=O)Cc3ccsc3)cc2s1	hcDAF-12 act 5.8, ssDAF12 agonist 1.3
O=C1Nc2ccccc2SC1c1ccccc1 (stereo not drawn)	none (no result: NF-kB expr up, APP 5'UTR act)
O=C(Nc1ccc2c(c1)OCO2)c1ccncc1	none
O=Cc1c(SCCO)nc2ccccn2c1=O	none (no result: NF-kB expr up, APP 5'UTR act)
Cc1ccn2cc(C(=O)Nc3ccc4c(c3)OCCO4)nc2c1	APP 5'UTR act 143
CC(=O)c1cnc(Nc2ccccc2)s1	none

Assay outcomes as filed in PubChem BioAssay.
